Data as given in the antibiotic and cytotoxicity screens of Wong et al. (2023).
About 500 (1.3%) of roughly 39,000 compounds were called active. This is one part of a sample in which actives are shown more often than they occur.

The compounds below were run on S. aureus RN4220 (assay: growth inhibition call (relative growth <= 0.2)). Conditions: 50 µM.

SMILES	growth inhibition call
C[C@@H]1CCCCO[C@H](CN(C)C)[C@H](C)CN([C@H](C)CO)C(=O)c2cc(NS(=O)(=O)c3cn(C)cn3)ccc2O1	inactive
COc1cc(N2CCC(N)CC2)ccc1Nc1ncc(Cl)c(-c2c[nH]c3ccccc23)n1	active
Oc1ccc(C2(c3ccccc3F)CCC(F)(F)CC2)cc1	active
C[C@H](CO)N1C[C@H](C)[C@H](CN(C)C(=O)Cc2ccccc2)OCCCC[C@H](C)Oc2ccc(NS(=O)(=O)c3ccc(F)cc3)cc2C1=O	inactive
COc1ccc(NC(=O)N(C)C[C@@H]2Oc3c(NC(=O)Nc4ccc(C(F)(F)F)cc4)cccc3C(=O)N([C@@H](C)CO)C[C@@H]2C)cc1	active
O=C(Nc1ccc([N+](=O)[O-])cc1Cl)c1cc(Cl)ccc1O	inactive
O=C(N[C@@H](c1ccccc1)c1ccc2ccccc2n1)C1CCN(CCOc2ccc(Cl)cc2)CC1	active
C[C@@H](N)c1ccc(F)cc1F	inactive
C[C@@H]1CN([C@H](C)CO)C(=O)c2cccc(NS(=O)(=O)c3ccc(F)cc3)c2O[C@H]1CN(C)S(=O)(=O)c1cccs1	inactive
CC(=O)OC1(C(C)=O)CCC2C3C=C(C)C4=CC(=O)CCC4(C)C3CCC21C (stereo not given)	inactive
COc1ccc(S(=O)(=O)Nc2ccc3c(c2)C(=O)N([C@H](C)CO)C[C@H](C)[C@H](CN(C)C(=O)Nc2c(C)noc2C)O3)cc1	inactive
NC[C@H]1O[C@H](O[C@H]2[C@@H](O[C@@H]3O[C@H](CO)[C@@H](O)[C@H]3O)[C@@H](O)[C@H](N)C[C@@H]2N)[C@H](N)[C@@H](O)[C@@H]1O	inactive
CC(C)CC#Cc1ccc2c(c1)O[C@H](CN(C)S(=O)(=O)c1ccc(F)cc1)[C@H](C)CN([C@H](C)CO)S2(=O)=O	inactive
C[C@@H]1CN([C@H](C)CO)C(=O)Cc2cc(NC(=O)Nc3ccc(C(F)(F)F)cc3)ccc2O[C@@H]1CN(C)Cc1ccc(-c2ccccc2)cc1	inactive
O=C(C[C@@H]1C[C@H]2c3cc(NS(=O)(=O)c4ccc(F)cc4)ccc3O[C@H]2[C@@H](CO)O1)NCc1ccc(Oc2ccccc2)cc1	inactive
C[C@@H]1CN([C@@H](C)CO)C(=O)c2cc(NS(=O)(=O)c3ccc(Cl)cc3)ccc2O[C@@H](C)CCCCO[C@@H]1CN(C)Cc1ccccc1	inactive
CC(C)NC(=O)Nc1ccc2c(c1)CC(=O)N([C@H](C)CO)C[C@@H](C)[C@@H](CN(C)C(=O)NC1CCCCC1)O2	inactive
C[C@@H]1CN([C@@H](C)CO)C(=O)c2cc(NC(=O)c3ccccc3)ccc2O[C@@H](C)CCCCO[C@H]1CN(C)Cc1ccc2c(c1)OCO2	inactive
Cn1cnc(CCNC(=O)C[C@H]2CC[C@H]3[C@@H](COC[C@@H](O)CN3C(=O)Nc3ccc(Cl)cc3)O2)c1	inactive
CNC[C@H]1OCCCC[C@@H](C)Oc2ccc(NC(=O)Nc3ccc(C(F)(F)F)cc3)cc2C(=O)N([C@H](C)CO)C[C@H]1C	active

SMILES	growth inhibition call
CN(C)c1cc(NC(=O)CNC(C)(C)C)c(O)c2c1C[C@H]1C[C@H]3[C@H](N(C)C)C(=O)C(C(N)=O)=C(O)[C@@]3(O)C(=O)[C@H]1C2=O	inactive
COc1cc(OC)cc(-c2ccc(-c3ccc([C@H]4CC(=O)C[C@@H](c5ccccc5)C45C(=O)OC(C)(C)OC5=O)cc3)cc2OC)c1	inactive
OC1OC(c2ccc(Cl)c(Cc3ccc(OC4CCOC4)cc3)c2)C(O)C(O)C1O (stereo not given)	inactive
C[C@H](CO)N1C[C@H](C)[C@H](CN(C)Cc2ccc(C(=O)O)cc2)OCc2ccccc2-c2c(n(C)c3ccccc23)C1=O	active
CSc1ccc2c(c1)N(CCC1CCCCN1C)c1ccccc1S2.Cl (stereo not given)	inactive
O=c1[nH]c(=O)c2ccccc2[nH]1	inactive
COCC#Cc1cnc2c(c1)C(=O)N([C@H](C)CO)C[C@H](C)[C@@H](CN(C)S(=O)(=O)c1cn(C)cn1)O2	inactive
C[C@H]1CN([C@@H](C)CO)C(=O)c2cc(NC(=O)Nc3ccc(C(F)(F)F)cc3)ccc2O[C@@H]1CN(C)C(=O)Nc1ccc2c(c1)OCO2	inactive
C[C@H](CO)N1C[C@H](C)[C@@H](CN(C)C(=O)Nc2ccccc2)Oc2c(NC(=O)C3CCOCC3)cccc2C1=O	inactive
C[C@@H]1CN([C@@H](C)CO)C(=O)Cc2cc(NC(=O)c3ccncc3)ccc2O[C@H]1CN(C)S(=O)(=O)c1ccc(Cl)cc1	inactive
C[C@H](CO)N1C[C@H](C)[C@H](CN(C)C(=O)Nc2ccc(F)cc2)Oc2c(NC(=O)Nc3ccc(C(F)(F)F)cc3)cccc2C1=O	active
C[C@H]1CN([C@@H](C)CO)C(=O)c2cccc(NC(=O)c3cnccn3)c2O[C@H]1CN(C)Cc1ccc(C(=O)O)cc1	inactive
COc1ccc2c3c([nH]c2c1)[C@H](CO)N(Cc1ccc(cc1)Cl)C[C@]13CN(CCc2ccccc2)C1	active
COc1cccc2c1C(=O)c1c(O)c3c(c(O)c1C2=O)CC(O)(C(C)=O)CC3OC1CC(N)C(O)C(C)O1.Cl (stereo not given)	inactive
O=C(/C=C/c1cccc(-c2cn(-c3cccc(C(=O)N4CCC5(CC4)C(=O)NCN5c4ccccc4)c3)nn2)c1)NO	inactive
C[C@@H]1CN([C@@H](C)CO)C(=O)Cc2cc(NC(=O)NC3CCCCC3)ccc2O[C@H]1CN(C)C(=O)Nc1ccc(C(F)(F)F)cc1	inactive
C[C@H](CO)N1C[C@H](C)[C@@H](CN(C)Cc2ccc(Oc3ccccc3)cc2)Oc2c(NC(=O)C3CCCCC3)cccc2C1=O	inactive
COC1C=COC2(C)Oc3c(C)c(O)c4c(O)c(c(C=NN5CCN(C)CC5)c(O)c4c3C2=O)NC(=O)C(C)=CC=CC(C)C(O)C(C)C(O)C(C)C(OC(C)=O)C1C (stereo not given)	inactive
C[C@@H]1CN([C@@H](C)CO)C(=O)c2cccc(NC(=O)Nc3ccc(C(F)(F)F)cc3)c2O[C@H]1CN(C)C(=O)Nc1ccc2c(c1)OCO2	inactive
COc1ccc2c3c([nH]c2c1)[C@@H](CO)N(C[C@]13CCN(CC1)C(=O)NC(C)C)C(=O)CN1CCOCC1	inactive

SMILES	growth inhibition call
C[C@@H]1CN([C@H](C)CO)C(=O)c2cc(NS(=O)(=O)c3ccccc3)ccc2O[C@H]1CN(C)S(=O)(=O)c1ccc(F)cc1	inactive
Cc1noc(C)c1NC(=O)Nc1ccc2c(c1)CC(=O)N([C@@H](C)CO)C[C@@H](C)[C@@H](CN(C)S(C)(=O)=O)O2	inactive
C[C@H](CO)N1C[C@H](C)[C@@H](CN(C)C(=O)NC2CCCC2)Oc2cc(Br)ccc2S1(=O)=O	inactive
C[C@@H]1CN([C@H](C)CO)C(=O)c2cccc(NC(=O)Nc3ccc(C(F)(F)F)cc3)c2O[C@@H]1CN(C)Cc1ccc(Oc2ccccc2)cc1	inactive
Nc1ncnc2c1ncn2[C@H]1O[C@@H](CO)[C@H](O)[C@@H]1O	inactive
COc1ccc(S(=O)(=O)Nc2ccc3c(c2)CC(=O)N([C@@H](C)CO)C[C@H](C)[C@H](CN(C)C(=O)Nc2c(C)noc2C)O3)cc1	inactive
CCOc1nc2cccc(C(=O)O)c2n1Cc1ccc(-c2ccccc2-c2nnn[nH]2)cc1	inactive
O=C(O)CCC(=O)N1CC(=O)Nc2ccccc21	inactive
CO[C@@H](CN(C)S(=O)(=O)c1cn(C)cn1)[C@@H](C)CN(C(=O)Nc1ccc(C(F)(F)F)cc1)[C@@H](C)CO	active
Cc1noc(C)c1NC(=O)N(C)C[C@@H]1OCCCC[C@@H](C)Oc2ccc(NC(=O)C3CCCCC3)cc2C(=O)N([C@@H](C)CO)C[C@@H]1C	inactive
CC1=C(C(=O)O)N2C(=O)[C@@H](NC(=O)[C@H](N)C3=CCC=CC3)[C@H]2SC1	inactive
NC(=O)N1C(=O)[C@H]2[C@H](C1=O)[C@H]1C=C(CCCO)[C@@H]2[C@H](c2cccs2)N1Cc1cc2c(cc1Br)OCO2	inactive
O=C(N[C@@H](c1ccc(-c2ccccc2)cc1)c1cnccn1)C1CCN(Cc2cccc(C(F)(F)F)c2)CC1	inactive
C[C@@H]1CN([C@@H](C)CO)S(=O)(=O)c2ccc(C#CCN(C)C)cc2O[C@@H]1CN(C)S(C)(=O)=O	inactive
C[C@H]1CN([C@@H](C)CO)C(=O)Cc2cc(NS(=O)(=O)c3cn(C)cn3)ccc2O[C@@H]1CN(C)C(=O)Nc1ccc2c(c1)OCO2	inactive
C[C@H](CO)N1C[C@H](C)[C@H](CN(C)C(=O)Nc2ccc(C(F)(F)F)cc2)Oc2c(NC(=O)Nc3ccc(F)cc3)cccc2C1=O	inactive
COC1C=COC2(C)Oc3c(C)c(O)c4c(O)c(c(C=NN5CCN(C6CCCC6)CC5)c(O)c4c3C2=O)NC(=O)C(C)=CC=CC(C)C(O)C(C)C(O)C(C)C(OC(C)=O)C1C (stereo not given)	inactive
C[C@@H]1CN([C@@H](C)CO)C(=O)CCCn2nncc2CO[C@@H]1CN(C)C(=O)Nc1ccc(C(F)(F)F)cc1	inactive
O=C(C[C@H]1CC[C@@H]2[C@H](COC[C@@H](O)CN2C(=O)Nc2cccc(Cl)c2)O1)NCc1ccccc1F	active
CO[C@@H]1CN(C)C(=O)c2cc(NS(=O)(=O)CC(F)(F)F)ccc2OC[C@H](C)N(Cc2ccccn2)C[C@H]1C	inactive
